Reference: PubChem BioAssay (EPA / NIEHS)
Active and inactive are the calls of the source. The calls were made as follows: active = hit-call score of the fitted dose curve at least 0.9, where 1 is the maximum; inactive = score below 0.9.

Read-out: Tissue Factor, F3 (gene 2152)
Test: BSK_CASM3C_TissueFactor: BioMAP Diversity Plus: CASM3C Assay for Tissue Factor Biomarker Activity (AID 2283052);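 also: cell surface tissue factor protein level read by ELISA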
Conditions: primary human coronary artery smooth muscle cells; actives raise or lower the signal

SMILES	outcome
COc1cc(C=O)ccc1O	inactive
CC=Cc1ccc(O)c(OC)c1	inactive
CCCCCCCCCCO	inactive
CC(=O)Oc1ccccc1C(=O)O	inactive
CCCCCCCC=O	inactive
CCOC(=O)CCC(=O)OCC	inactive
O=[N+]([O-])C(CO)(CO)CO	inactive
NS(=O)(=O)c1cc2c(cc1Cl)NCNS2(=O)=O	inactive
Cc1cc(NC(=O)C(=O)O)cc(C)c1Oc1ccc(O)c2c1CCC2	inactive
Cc1cccc(Nc2cc(Cl)nc(SCC(=O)O)n2)c1C	inactive
CC(C)(C)c1cc(O)c(C(C)(C)C)cc1O	inactive
CCCCN(CCCC)CCCC	inactive
CN1CCCC1=O	inactive
CCCCOC(=O)CCCCCCCCC(=O)OCCCC	inactive
O=C(O)Cc1ccccc1Nc1c(Cl)cccc1Cl	inactive
CCCCCCCCCCC	inactive
Nc1ccc2c(c1)C(=O)c1ccccc1C2=O	inactive
CCCCCCCCCCCCCCCCCC(=O)O	inactive
Nc1ccccc1N	inactive
O=C(N[C@@H](Cc1ccccc1)[C@@H](O)C(=O)N1C[C@@H](O)[C@@H](O)C1)c1cc2cc(Cl)ccc2[nH]1	inactive
CCCCCCCCCCCCCCCC	inactive
Cc1ccc(N(C)C)cc1	inactive
Cc1c(C(=O)O)c(O)cc2c1C(=O)c1c(O)c([C@@H]3O[C@H](CO)[C@@H](O)[C@H](O)[C@H]3O)c(O)c(O)c1C2=O	inactive
CCc1c(C(=O)NN2CCCCC2)nn(-c2ccc(Cl)cc2Cl)c1-c1ccc(Br)cc1	inactive
c1cc(-c2ccncc2)ccn1	inactive
CC(=O)C(C)=CC1C(C)=CCCC1(C)C (configuration not stated)	inactive
COc1cc(S(=O)(=O)O)c(C)cc1N=Nc1c(O)ccc2cc(S(=O)(=O)O)ccc12	inactive
O=c1[nH]cc(F)c(=O)[nH]1	inactive
C[Si]1(C)O[Si](C)(C)O[Si](C)(C)O[Si](C)(C)O1	inactive

Read-out: Interferon-gamma inducible Protein 10 (IP10), CXCL10 (gene 3627)
Test: BSK_hDFCGF_IP10: BioMAP Diversity Plus: hDFCGF Assay for Interferon-gamma inducible Protein 10 (IP10) Biomarker Activity (AID 2283053)
Conditions: primary human foreskin fibroblasts; actives raise or lower the signal
In short: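 Primary foreskin fibroblasts, human; 24 h compound exposure; IP-10 by ELISA; bidirectional fit vs DMSO.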

SMILES	outcome	AC50
COc1cc(C=O)ccc1O	inactive	–
CC=Cc1ccc(O)c(OC)c1	inactive	–
CCCCCCCCCCO	inactive	–
CC(=O)Oc1ccccc1C(=O)O	inactive	–
CCCCCCCC=O	inactive	–
CCOC(=O)CCC(=O)OCC	inactive	–
O=[N+]([O-])C(CO)(CO)CO	inactive	–
NS(=O)(=O)c1cc2c(cc1Cl)NCNS2(=O)=O	inactive	–
Cc1cc(NC(=O)C(=O)O)cc(C)c1Oc1ccc(O)c2c1CCC2	inactive	–
Cc1cccc(Nc2cc(Cl)nc(SCC(=O)O)n2)c1C	inactive	–
CC(C)(C)c1cc(O)c(C(C)(C)C)cc1O	–	20 µM (active)
CCCCN(CCCC)CCCC	inactive	–
CN1CCCC1=O	inactive	–
CCCCOC(=O)CCCCCCCCC(=O)OCCCC	inactive	–
O=C(O)Cc1ccccc1Nc1c(Cl)cccc1Cl	inactive	–
CCCCCCCCCCC	inactive	–
Nc1ccc2c(c1)C(=O)c1ccccc1C2=O	inactive	–
CCCCCCCCCCCCCCCCCC(=O)O	inactive	–
Nc1ccccc1N	inactive	–
O=C(N[C@@H](Cc1ccccc1)[C@@H](O)C(=O)N1C[C@@H](O)[C@@H](O)C1)c1cc2cc(Cl)ccc2[nH]1	inactive	–
CCCCCCCCCCCCCCCC	inactive	–
Cc1ccc(N(C)C)cc1	inactive	–
Cc1c(C(=O)O)c(O)cc2c1C(=O)c1c(O)c([C@@H]3O[C@H](CO)[C@@H](O)[C@H](O)[C@H]3O)c(O)c(O)c1C2=O	inactive	–
CCc1c(C(=O)NN2CCCCC2)nn(-c2ccc(Cl)cc2Cl)c1-c1ccc(Br)cc1	–	4.55 µM (active)
c1cc(-c2ccncc2)ccn1	inactive	–
CC(=O)C(C)=CC1C(C)=CCCC1(C)C (configuration not stated)	inactive	–
COc1cc(S(=O)(=O)O)c(C)cc1N=Nc1c(O)ccc2cc(S(=O)(=O)O)ccc12	inactive	–
O=c1[nH]cc(F)c(=O)[nH]1	inactive	–
C[Si]1(C)O[Si](C)(C)O[Si](C)(C)O[Si](C)(C)O1	inactive	–

Read-out: Urokinase-type plasminogen activator receptor (uPAR), PLAUR (gene 5329)
Test: BSK_CASM3C_uPAR: BioMAP Diversity Plus: CASM3C Assay for Urokinase-type plasminogen activator receptor (uPAR) Biomarker Activity (AID 2283054);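 also: cell-surface uPAR protein level quantified by ELISA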
Conditions: primary human coronary artery smooth muscle cells; actives raise or lower the signal

SMILES	outcome	AC50
COc1cc(C=O)ccc1O	inactive	–
CC=Cc1ccc(O)c(OC)c1	inactive	–
CCCCCCCCCCO	inactive	–
CC(=O)Oc1ccccc1C(=O)O	inactive	–
CCCCCCCC=O	inactive	–
CCOC(=O)CCC(=O)OCC	inactive	–
O=[N+]([O-])C(CO)(CO)CO	inactive	–
NS(=O)(=O)c1cc2c(cc1Cl)NCNS2(=O)=O	inactive	–
Cc1cc(NC(=O)C(=O)O)cc(C)c1Oc1ccc(O)c2c1CCC2	inactive	–
Cc1cccc(Nc2cc(Cl)nc(SCC(=O)O)n2)c1C	inactive	–
CC(C)(C)c1cc(O)c(C(C)(C)C)cc1O	inactive	–
CCCCN(CCCC)CCCC	inactive	–
CN1CCCC1=O	inactive	–
CCCCOC(=O)CCCCCCCCC(=O)OCCCC	inactive	–
O=C(O)Cc1ccccc1Nc1c(Cl)cccc1Cl	inactive	–
CCCCCCCCCCC	inactive	–
Nc1ccc2c(c1)C(=O)c1ccccc1C2=O	–	20 µM (active)
CCCCCCCCCCCCCCCCCC(=O)O	inactive	–
Nc1ccccc1N	inactive	–
O=C(N[C@@H](Cc1ccccc1)[C@@H](O)C(=O)N1C[C@@H](O)[C@@H](O)C1)c1cc2cc(Cl)ccc2[nH]1	inactive	–
CCCCCCCCCCCCCCCC	inactive	–
Cc1ccc(N(C)C)cc1	inactive	–
Cc1c(C(=O)O)c(O)cc2c1C(=O)c1c(O)c([C@@H]3O[C@H](CO)[C@@H](O)[C@H](O)[C@H]3O)c(O)c(O)c1C2=O	inactive	–
CCc1c(C(=O)NN2CCCCC2)nn(-c2ccc(Cl)cc2Cl)c1-c1ccc(Br)cc1	–	25.1 µM (active)
c1cc(-c2ccncc2)ccn1	inactive	–
CC(=O)C(C)=CC1C(C)=CCCC1(C)C (configuration not stated)	inactive	–
COc1cc(S(=O)(=O)O)c(C)cc1N=Nc1c(O)ccc2cc(S(=O)(=O)O)ccc12	inactive	–
O=c1[nH]cc(F)c(=O)[nH]1	inactive	–
C[Si]1(C)O[Si](C)(C)O[Si](C)(C)O[Si](C)(C)O1	inactive	–
